Holding throughout (assay): log2 fold change, soluble protein after heating vs DMSO (PISA); higher = thermal stabilisation; K562 cells, 10 uM, 30 min; active = over 0.2 and 3.5 SD of the protein, either way, in both replicates (recomputed)
Compound in assay [1]: C1CCN(C1)C(=O)NC2=CC=CC(=C2)NC3=NC=C(C(=N3)NCCC4=CN=CN4)Br
The method, boiled down:
(§1)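 Soluble protein was defined as the supernatant after 21,000xg for 90 min. It came from K562 cells at 2×10^6 cells/mL given 10 μM compound for 30 min, heated in aliquots for 3 min across 48°C-58°C, pooled, and extracted in PBS with 0.5% NP-40 at 4°C, and was quantified by TMTpro 16plex LC-MS/MS with equalised channel sums. Thermal stability against control samples, from duplicates, is reported as log2 fold change.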

Compound in assay [2]: C1CN(CCC1(CC2=CC=C(C=C2)Cl)N)C3=NC=NC4=C3C=CN4
In outline:
as §1

Compound in another assay: C1COCCN1CCN2C3=CC=CC=C3N=C2NC(=O)C4=CC(=CC=C4)[N+](=O)[O-] [IRAK-1-4 Inhibitor I]
In outline: as §1

Compound in a further assay: CC(C)N(C[C@H]1O[C@@H](n2cnc3c(N)ncnc32)[C@H](O)[C@@H]1O)[C@H]1C[C@@H](CCc2nc3cc(C(C)(C)C)ccc3[nH]2)C1 [pinometostat]
In outline: as §1

Compound in assay [3]: CC1=C(C2=C(C=C1)C(=O)C3=CC=CC=C3N2CCCN)C
In outline:
as §1

Compound in the next assay: C#Cc1cccc(Nc2ncnc3cc(OCCOC)c(OCCOC)cc23)c1 [erlotinib]
The method, boiled down:
as §1

Compound in assay [4]: C1=CC(=CC=C1C2=NC3=C(N2)C=C(C=C3)C(=O)N)OC4=CC=C(C=C4)Cl
In outline: as §1

Compound in assay [5]: C1=CC=C(C=C1)C2=NC(=C(N2)C3=CC=NC=C3)C4=CC(=C(C=C4)Cl)O
The method, boiled down:
as §1

Compound in another assay: CC(C)(C)Cn1c(N)nc2ccc(-c3[nH]c(C(C)(C)C)nc3-c3ccc(F)cc3)nc21 [ralimetinib]
In outline: as §1

Compound in assay [6]: CC(C)C1=C2N=C(C=C(N2N=C1)NCC3=CC=CC=C3)NCCCCCCN
The method, boiled down: as §1

Compound in assay [7]: CC(C)C[C@@H](C=O)NC(=O)[C@H](CC(C)C)NC(=O)[C@H](CC(C)C)NC(=O)OCc1ccccc1
The method, boiled down:
as §1

Compound in assay [8]: C1=CC2=NC=CN=C2C=C1/C=C/3\C(=O)NC(=O)S3
In outline: as §1

Compound in a further assay: C=CC(=O)N1CCC[C@@H](n2nc(-c3ccc(Oc4ccccc4)cc3)c3c(N)ncnc32)C1 [ibrutinib]
In outline:
as §1

Compound in assay [9]: CC1=C(C(CC(=O)N1)C2=CC=C(C=C2)C(F)(F)F)C(=O)NC3=C(C=C4C(=C3)C=NN4)F
The method, boiled down:
as §1

Compound in assay [10]: C/C(=N\NC(=O)C1=CC(=CC=C1)S(=O)(=O)N2CCOCC2)/C3=C(C=CC(=C3)Cl)O
The method, boiled down:
as §1

Compound in assay [11]: C1=CC2=C(C=CC(=C2)/C=C\3/C(=O)NC(=NCC4=CC=CS4)S3)N=C1
In outline:
as §1

Compound in assay [12]: C1=CC=C2C(=C1)C3=NNC4=CC=CC(=C43)C2=O
In outline:
as §1

Compound in assay [13]: CC(=O)c1cnc2ccc(-c3cc(Cl)c(O)c(Cl)c3)nc2c1N[C@H]1CC[C@H](CN(C)C)CC1
The method, boiled down:
as §1

Compound in assay [14]: C1=CC(=C(C=C1Cl)C2=NC3=NC=CN=C3C(=N2)NC4=CC=NC=C4)F
The method, boiled down: as §1

Compound in assay [15]: CC(C)(O)CC(=O)NCCn1ccc2ncnc(Nc3ccc(Oc4cccc(C(F)(F)F)c4)c(Cl)c3)c21
In outline:
as §1

About 7,900 targets were measured; listed, in parts, are those with a hit and a random draw of the rest. About 0.6% of all pairs of compound and target were hits. A number with no mark means an inactive call.

Chain of UniProt O43934 (O43934 whole entry, looked up): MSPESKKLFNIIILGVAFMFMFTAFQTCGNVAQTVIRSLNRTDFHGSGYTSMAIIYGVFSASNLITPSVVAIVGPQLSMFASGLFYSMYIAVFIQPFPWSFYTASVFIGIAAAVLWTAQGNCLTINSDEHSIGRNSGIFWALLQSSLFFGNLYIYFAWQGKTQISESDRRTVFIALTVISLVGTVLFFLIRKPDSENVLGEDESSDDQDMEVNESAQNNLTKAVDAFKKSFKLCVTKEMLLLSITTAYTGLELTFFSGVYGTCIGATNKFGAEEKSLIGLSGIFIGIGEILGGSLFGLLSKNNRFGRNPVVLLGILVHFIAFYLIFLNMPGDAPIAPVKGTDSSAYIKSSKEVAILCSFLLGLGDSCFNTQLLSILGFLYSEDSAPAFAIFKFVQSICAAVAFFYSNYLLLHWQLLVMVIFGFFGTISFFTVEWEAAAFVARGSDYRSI
Chain of UniProt Q13164 (Q13164 whole entry, looked up): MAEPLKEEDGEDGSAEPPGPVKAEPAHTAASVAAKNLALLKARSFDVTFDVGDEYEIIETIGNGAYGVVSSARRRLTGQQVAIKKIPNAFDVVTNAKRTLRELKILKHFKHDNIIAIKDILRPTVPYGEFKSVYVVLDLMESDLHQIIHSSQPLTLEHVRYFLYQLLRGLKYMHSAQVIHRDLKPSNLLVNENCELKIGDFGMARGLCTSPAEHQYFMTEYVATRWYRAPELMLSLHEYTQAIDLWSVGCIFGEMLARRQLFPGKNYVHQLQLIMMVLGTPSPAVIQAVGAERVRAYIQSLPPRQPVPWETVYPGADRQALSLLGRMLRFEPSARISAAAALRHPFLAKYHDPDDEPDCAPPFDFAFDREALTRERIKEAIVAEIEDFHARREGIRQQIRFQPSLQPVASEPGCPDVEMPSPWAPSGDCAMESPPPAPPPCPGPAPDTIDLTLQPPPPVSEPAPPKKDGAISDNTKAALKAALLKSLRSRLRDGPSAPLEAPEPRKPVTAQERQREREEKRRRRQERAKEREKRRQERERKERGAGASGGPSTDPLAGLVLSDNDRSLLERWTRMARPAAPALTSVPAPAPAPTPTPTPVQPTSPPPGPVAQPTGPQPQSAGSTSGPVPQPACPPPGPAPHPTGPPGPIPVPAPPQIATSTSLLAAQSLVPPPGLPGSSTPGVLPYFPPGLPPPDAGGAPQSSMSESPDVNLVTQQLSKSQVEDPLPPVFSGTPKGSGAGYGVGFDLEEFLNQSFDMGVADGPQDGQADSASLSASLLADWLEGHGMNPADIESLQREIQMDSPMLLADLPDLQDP
Chain of UniProt P55082 (P55082 whole entry, looked up): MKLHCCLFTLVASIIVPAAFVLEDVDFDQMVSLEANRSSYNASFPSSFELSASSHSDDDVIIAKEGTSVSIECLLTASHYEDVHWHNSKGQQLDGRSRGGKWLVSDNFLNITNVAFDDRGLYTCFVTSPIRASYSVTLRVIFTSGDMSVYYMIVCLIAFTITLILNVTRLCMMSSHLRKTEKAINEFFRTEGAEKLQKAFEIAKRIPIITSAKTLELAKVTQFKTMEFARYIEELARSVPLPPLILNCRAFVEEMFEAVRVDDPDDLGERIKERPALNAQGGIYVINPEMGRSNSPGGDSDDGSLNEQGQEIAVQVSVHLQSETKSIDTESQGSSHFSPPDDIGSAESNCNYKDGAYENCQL
Chain of UniProt P28300 (P28300 whole entry, looked up): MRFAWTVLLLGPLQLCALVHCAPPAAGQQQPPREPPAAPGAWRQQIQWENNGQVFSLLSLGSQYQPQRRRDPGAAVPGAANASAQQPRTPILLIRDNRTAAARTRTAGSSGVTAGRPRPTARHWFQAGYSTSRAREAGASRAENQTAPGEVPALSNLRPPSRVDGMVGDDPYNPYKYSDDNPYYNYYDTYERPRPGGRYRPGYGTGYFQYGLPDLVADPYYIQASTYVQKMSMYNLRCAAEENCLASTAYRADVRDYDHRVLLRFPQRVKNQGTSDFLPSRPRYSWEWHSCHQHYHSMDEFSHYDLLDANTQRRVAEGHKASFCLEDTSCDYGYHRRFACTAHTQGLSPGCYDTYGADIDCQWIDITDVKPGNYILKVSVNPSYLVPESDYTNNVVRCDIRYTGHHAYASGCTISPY
Chain of UniProt Q13422 (Q13422 whole entry, looked up): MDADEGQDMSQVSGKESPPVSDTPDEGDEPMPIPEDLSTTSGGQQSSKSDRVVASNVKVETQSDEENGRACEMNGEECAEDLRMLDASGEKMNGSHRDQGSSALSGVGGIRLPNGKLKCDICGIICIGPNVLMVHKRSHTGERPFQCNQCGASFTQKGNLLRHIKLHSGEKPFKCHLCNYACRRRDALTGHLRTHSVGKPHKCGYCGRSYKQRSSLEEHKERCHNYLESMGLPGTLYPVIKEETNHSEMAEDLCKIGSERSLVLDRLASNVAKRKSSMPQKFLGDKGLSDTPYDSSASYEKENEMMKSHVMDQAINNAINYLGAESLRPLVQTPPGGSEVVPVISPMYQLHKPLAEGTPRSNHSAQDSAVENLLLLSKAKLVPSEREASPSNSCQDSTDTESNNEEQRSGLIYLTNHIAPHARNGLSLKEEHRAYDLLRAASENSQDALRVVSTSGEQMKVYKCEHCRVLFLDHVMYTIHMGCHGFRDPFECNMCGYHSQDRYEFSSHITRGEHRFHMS
Chain of UniProt Q6NUT3 (Q6NUT3 whole entry, looked up): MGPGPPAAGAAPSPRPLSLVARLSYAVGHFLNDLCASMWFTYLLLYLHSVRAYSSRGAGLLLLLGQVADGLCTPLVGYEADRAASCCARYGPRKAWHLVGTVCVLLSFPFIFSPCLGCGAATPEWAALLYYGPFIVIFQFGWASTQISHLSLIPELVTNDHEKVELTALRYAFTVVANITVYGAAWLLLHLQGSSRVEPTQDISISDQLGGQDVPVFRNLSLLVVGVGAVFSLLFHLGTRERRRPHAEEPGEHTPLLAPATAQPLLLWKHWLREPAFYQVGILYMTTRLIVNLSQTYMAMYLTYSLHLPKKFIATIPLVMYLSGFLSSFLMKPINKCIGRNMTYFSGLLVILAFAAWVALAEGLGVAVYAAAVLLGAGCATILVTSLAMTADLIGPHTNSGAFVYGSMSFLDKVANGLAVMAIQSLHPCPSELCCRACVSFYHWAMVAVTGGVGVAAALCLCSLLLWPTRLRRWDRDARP
Chain of UniProt P24592 (P24592 whole entry, looked up): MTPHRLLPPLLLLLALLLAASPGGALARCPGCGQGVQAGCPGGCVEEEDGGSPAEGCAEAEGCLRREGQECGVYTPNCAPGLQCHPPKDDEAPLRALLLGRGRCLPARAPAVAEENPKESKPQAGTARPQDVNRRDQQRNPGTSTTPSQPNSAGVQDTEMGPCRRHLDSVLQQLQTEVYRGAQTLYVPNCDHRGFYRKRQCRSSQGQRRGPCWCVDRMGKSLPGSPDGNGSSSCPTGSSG
Chain of UniProt P43361 (P43361 whole entry, looked up): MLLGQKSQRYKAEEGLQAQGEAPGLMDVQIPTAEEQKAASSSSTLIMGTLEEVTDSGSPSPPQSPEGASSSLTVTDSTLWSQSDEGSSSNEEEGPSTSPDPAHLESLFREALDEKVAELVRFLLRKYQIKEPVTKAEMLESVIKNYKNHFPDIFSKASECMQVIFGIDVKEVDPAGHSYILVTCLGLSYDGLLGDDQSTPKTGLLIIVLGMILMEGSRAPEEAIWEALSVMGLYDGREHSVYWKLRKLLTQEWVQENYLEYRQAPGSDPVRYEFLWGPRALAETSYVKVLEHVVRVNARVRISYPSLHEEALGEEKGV
Chain of UniProt Q9UPY8 (Q9UPY8 whole entry, looked up): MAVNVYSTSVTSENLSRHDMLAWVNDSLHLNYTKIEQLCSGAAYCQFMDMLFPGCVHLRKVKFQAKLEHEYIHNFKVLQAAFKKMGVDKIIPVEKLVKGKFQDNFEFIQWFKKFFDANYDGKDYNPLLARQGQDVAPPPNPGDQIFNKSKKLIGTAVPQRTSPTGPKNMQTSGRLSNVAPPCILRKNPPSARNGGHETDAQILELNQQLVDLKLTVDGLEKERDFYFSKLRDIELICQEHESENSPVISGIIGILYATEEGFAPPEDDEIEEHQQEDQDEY

As for IKZF1 (UniProt R9R4D9), the log2 fold change in assay [1] was -0.055; in [2] it was -0.13; with IRAK-1-4 Inhibitor I, -0.1; in the assay with pinometostat it was -0.103; in assay [3], 0.385.

As for KIF21A (UniProt H0YI78), the log2 fold change in the assay with erlotinib is 0.077; in assay [4], -0.137; in [5] it was 0.1; with ralimetinib, 0.366; in [6], -0.158; in assay [7], 0.012.

For the target LOX (UniProt P28300), the log2 fold change is -0.245 in the assay with erlotinib; 0.315 in assay [4]; 0.038 in [8]; 0.074 with ibrutinib; -0.218 in [6]; 0.144 in assay [9].

IGFBP6 (UniProt P24592): the log2 fold change in assay [10] is -0.215; in assay [11] it was 0.057; in assay [5] it was 0.131; in assay [12], -0.19; in assay [13], -0.02; with ralimetinib, -0.049. The log2 fold change in [7] is 0.097.

On to MAGEA8 (UniProt P43361), for which the log2 fold change is 0.033 with erlotinib; 0.038 in assay [10]; -0.075 in [4]; -0.04 in assay [11]; 0.132 in [8]; -0.028 in [5]. Moreover, the log2 fold change in [12] was -0.098; in assay [1], 0.052; in assay [2] it was 0.099; in the assay with IRAK-1-4 Inhibitor I, 0.014; with ibrutinib, -0.086; in [13], 0.128. For the same target, the log2 fold change was -0.02 in the assay with ralimetinib; -0.146 in [6]; 0.068 in assay [7]; 0.024 in the assay with pinometostat; 0.077 in [9]; -0.265 in [3].

For the target KIF13A isoform 4 (UniProt Q9H1H9), the log2 fold change was 0.21 in [10], 0.161 in assay [11], 0.021 in assay [12] and 0.123 in assay [13].

Turning to LSR (UniProt M0QZL9), the log2 fold change was 0.029 in [14] and 0.057 in [15].

In the case of MAPRE3 isoform 2 (UniProt Q9UPY8), the log2 fold change in [10] is -0.003; in assay [11], -0.18; in assay [12], -0.073; in assay [1], 0.012; in assay [2], -0.097; in the assay with IRAK-1-4 Inhibitor I, -0.384. For the same target, the log2 fold change is -0.139 in assay [13], -0.101 with pinometostat, 0.029 in assay [9] and 0.109 in assay [3].

On to MFAP3 (UniProt P55082), for which the log2 fold change was 0.202 in [10]; -0.021 in assay [14]; 0.029 in assay [11]; -0.106 in assay [8]; -0.142 in [12]; -0.088 in assay [1]. The log2 fold change in [2] was 0.064; with ibrutinib, -0.027; in assay [13], -0.067; in [15] it was -0.165; in [3], -0.111.

For the target MFSD11 (UniProt O43934), the log2 fold change in assay [10] is 0.001; in [14], 0.007; in assay [11], 0.047; in assay [8] it was 0.043; in [12], -0.067; in assay [1], 0.06. The log2 fold change in assay [2] was 0.219; with IRAK-1-4 Inhibitor I it was 0.015; in the assay with ibrutinib, 0.006; in [13], -0.029; in [15], -0.008; with pinometostat it was -0.009. Moreover, the log2 fold change was 0.031 in assay [9] and 0.095 in assay [3].

As for IKZF1 isoform 2 (UniProt Q13422), the log2 fold change with erlotinib is 0.017; in [4] it was -0.006; in [8] it was 0.046; in assay [5] it was 0.047; in assay [1], -0.38 (active); in assay [2] it was -0.016. Further, the log2 fold change in the assay with ibrutinib was 0.252; with ralimetinib it was 0.152; in assay [6] it was 0.031; in assay [7], 0.159; in assay [9], -0.041; in [3], 0.418 (active).

As for MFSD12 isoform 3 (UniProt Q6NUT3), the log2 fold change in the assay with erlotinib is 0.062; in [10] it was -0.062; in assay [4], 0.077; in [11], -0.035; in assay [12] it was 0.024; in assay [1], -0.088. Moreover, the log2 fold change is -0.099 in [2], -0.002 in assay [13], -0.474 (active) in [6] and -0.066 in assay [3].

For the target MAPK7 (UniProt Q13164), the log2 fold change in assay [10] is 0.095; in assay [14], 0.02; in assay [11] it was 0; in [12] it was 0.14; with IRAK-1-4 Inhibitor I, -0.033; in [13] it was 1.41 (active). Moreover, the log2 fold change in [15] was 0.008; with pinometostat, 0.105.

These data come from the supplement of paper PMC10849652.
